Results on nine compounds are retold here after PubChem BioAssay (NCI).

The panel holds about 83,000 compounds, 20% with a hit somewhere; the sample as a whole holds those more often.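 Each cell line was grown in a 96-well plate and treated with one concentration of compound for 48 hours. Values below 10 were considered active.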 Unmarked numbers belong to inactive results. Calls of active or inactive are those of the source.

Some test systems named below: HCT-15 colon; HT29 colon; SNB-19 CNS; U251 CNS; PC-3 prostate; SK-MEL-5 melanoma; UACC-62 melanoma; LOX IMVI melanoma; SK-MEL-28 melanoma; SK-MEL-2 melanoma; SN12C renal; UO-31 renal; TK-10 renal; ACHN renal; CAKI-1 renal; A498 renal; MOLT-4 leukemia; EKVX NSCLC; CCRF-CEM leukemia.
Experiment in all cases: NCI-60 one-dose screen, 48 h (100 = growth as untreated, 0 = no growth, -100 = all killed)
Holding throughout (conditions): 10 µM unless noted

Consider `COc1ccc(-c2nc(N3CCCC3=O)sc2Br)cc1OC`, for which the growth with HCT-15 colon was 89.8%; in the assay on HT29 colon, 82.7%; in the assay on SNB-19 CNS, 93.8%; with U251 CNS it was 96.7%; with PC-3 prostate, 101%; with SK-MEL-5 melanoma, 89.8%. In addition, the growth with UACC-62 melanoma was 90%; with LOX IMVI melanoma it was 100%; in the assay on SK-MEL-28 melanoma, 102%; with SK-MEL-2 melanoma, 86.5%; in the assay with SN12C renal, 104%; with UO-31 renal it was 93.6%. For the same compound, the growth in the assay on TK-10 renal is 94.1%; with ACHN renal, 93%; in the assay on CAKI-1 renal, 99.4%; in the assay with A498 renal, 88.3%; in the assay on MOLT-4 leukemia it was 93.8%.

Regarding `COc1ccc(-c2ccc(C)n2-c2ccc(-c3nc4cc(Cl)ccc4s3)cc2)cc1`, the growth with HCT-15 colon is 105%; with HT29 colon, 100%; in the assay on SNB-19 CNS, 103%; in the assay on U251 CNS, 98.2%; with PC-3 prostate it was 113%; with SK-MEL-5 melanoma it was 97.9%. Further, the growth in the assay on UACC-62 melanoma was 85.2%; with LOX IMVI melanoma, 95.8%; with SK-MEL-28 melanoma, 125%; in the assay on EKVX NSCLC, 90.3%; with SN12C renal it was 90.5%; in the assay with UO-31 renal it was 85%. In addition, the growth with TK-10 renal is 81.6%; with ACHN renal, 108%; with CAKI-1 renal, 79.9%; with A498 renal, 91.4%.

Take `COc1cc(-c2nn(-c3cccc(NC(=O)c4ccccc4)c3)cc2-c2ccncc2)ccc1Cl`: the growth is 19.2% in the assay with HCT-15 colon; 2.03% (active) in the assay on HT29 colon; 50% with SNB-19 CNS; 13.5% in the assay with U251 CNS; 10.5% in the assay with PC-3 prostate; -49.4% (active) in the assay on SK-MEL-5 melanoma. Moreover, the growth is 32.5% with UACC-62 melanoma; 17.4% in the assay with LOX IMVI melanoma; 34.4% with SK-MEL-28 melanoma; -42.5% (active) with SK-MEL-2 melanoma; 28.8% with SN12C renal; 29.8% in the assay on UO-31 renal. In addition, the growth with TK-10 renal is 31%; in the assay on ACHN renal it was 32.3%; with CAKI-1 renal, 40.6%; with A498 renal, -23.2% (active); in the assay on CCRF-CEM leukemia, 2.06% (active); with MOLT-4 leukemia, 0.658% (active).

In the case of `COc1ccc(N2CCN(Cc3cc(C(=O)/C=C/c4c[nH]c5ccccc45)ccc3O)CC2)cc1`, the growth is 98.7% with HCT-15 colon; 106% with HT29 colon; 100% in the assay on SNB-19 CNS; 95% in the assay on U251 CNS; 88.3% in the assay on PC-3 prostate; 99.6% in the assay with SK-MEL-5 melanoma. The growth was 101% in the assay on UACC-62 melanoma; 97.2% in the assay on LOX IMVI melanoma; 110% in the assay on SK-MEL-28 melanoma; 107% with SK-MEL-2 melanoma; 97.1% with SN12C renal; 55.9% in the assay with UO-31 renal. The growth in the assay on TK-10 renal is 117%; in the assay with ACHN renal it was 97.4%; in the assay with CAKI-1 renal, 90.2%; in the assay with A498 renal, 106%; in the assay with CCRF-CEM leukemia, 95.8%; with MOLT-4 leukemia, 95%.

As to `COc1cc(-c2nn(-c3cccc(NC(=O)Nc4ccc(Cl)c(C(F)(F)F)c4)c3)cc2-c2ccncc2)ccc1Cl`, the growth with HCT-15 colon was 9.91% (active); in the assay on HT29 colon it was -0.5% (active); in the assay on SNB-19 CNS it was 26.4%; with U251 CNS it was -20.9% (active); in the assay with PC-3 prostate it was -19% (active); in the assay on SK-MEL-5 melanoma it was -65.3% (active). Also, the growth is -43.8% (active) with UACC-62 melanoma; 1.06% (active) in the assay on LOX IMVI melanoma; 8.8% (active) in the assay on SK-MEL-28 melanoma; -57.8% (active) in the assay on SK-MEL-2 melanoma; 12.6% with SN12C renal; 11% in the assay with UO-31 renal. Besides, the growth in the assay with TK-10 renal was 12.6%; in the assay with ACHN renal, 9.33% (active); with CAKI-1 renal it was 14.7%; with A498 renal it was -6.71% (active); in the assay with CCRF-CEM leukemia it was -8.04% (active); in the assay on MOLT-4 leukemia it was -2.38% (active).

Turning to `O=C(Nc1ccc2c(c1)OCO2)C(=O)c1c[nH]c2cc(F)ccc12`, the growth in the assay on HCT-15 colon was 57.2%; in the assay with HT29 colon, 62%; in the assay on SNB-19 CNS, 85.1%; in the assay with U251 CNS it was 58.4%; with PC-3 prostate, 63.8%; with SK-MEL-5 melanoma it was 58%. Moreover, the growth was 22% in the assay on UACC-62 melanoma; 8.88% (active) in the assay with LOX IMVI melanoma; 30.7% in the assay on SK-MEL-28 melanoma; 72.4% with EKVX NSCLC; 79.5% with SN12C renal; 71.2% with UO-31 renal. The growth in the assay with TK-10 renal is 72.7%; in the assay with ACHN renal it was 44.9%; in the assay on CAKI-1 renal, 32.7%; in the assay with A498 renal it was 55%; in the assay with MOLT-4 leukemia, 63.1%.

With `COc1cc(-c2nn(-c3cccc(NC(=O)c4cccc(C(F)(F)F)c4)c3)cc2-c2ccncc2)ccc1Cl`, the growth in the assay with HCT-15 colon was 12.8%; in the assay on HT29 colon it was -12.1% (active); in the assay with SNB-19 CNS, 47.3%; in the assay with U251 CNS it was 13.1%; with PC-3 prostate, 4.39% (active); with SK-MEL-5 melanoma, -33% (active). Besides, the growth with UACC-62 melanoma was 27.2%; in the assay with LOX IMVI melanoma it was 11.4%; in the assay on SK-MEL-28 melanoma, 32.5%; with SK-MEL-2 melanoma it was -38.6% (active); in the assay on SN12C renal, 34.4%; with UO-31 renal it was 25.1%. Moreover, the growth was 8.08% (active) with TK-10 renal; 31.6% in the assay on ACHN renal; 44.7% with CAKI-1 renal; -19% (active) in the assay with A498 renal; 3.1% (active) in the assay with CCRF-CEM leukemia; 8.63% (active) in the assay with MOLT-4 leukemia.

As to `COc1ccc(C(=O)N2NC(=O)/C(=C/c3ccc(F)cc3)N=C2c2ccccc2)cc1`, the growth in the assay with HCT-15 colon is 73%; with HT29 colon it was 94.6%; in the assay on SNB-19 CNS it was 83.7%; in the assay on U251 CNS, 56.4%; in the assay with PC-3 prostate, 89.1%; with SK-MEL-5 melanoma, 96.1%. The growth was 77.4% with UACC-62 melanoma; 91.7% with LOX IMVI melanoma; 102% in the assay on SK-MEL-28 melanoma; 88.4% in the assay on EKVX NSCLC; 84.7% with SN12C renal; 91.7% in the assay on UO-31 renal. In addition, the growth with TK-10 renal was 96.4%; in the assay on ACHN renal, 94.2%; in the assay on CAKI-1 renal, 86.1%; with A498 renal, 69.2%.

On to `COc1ccc(-c2cnoc2-c2ccc(OC)cc2O)cc1`, for which the growth in the assay on HCT-15 colon is 26.7%; in the assay on HT29 colon it was 24.1%; with SNB-19 CNS it was 42.4%; in the assay with U251 CNS it was 25.6%; in the assay with PC-3 prostate, 53.2%; with SK-MEL-5 melanoma, 15.8%. Also, the growth in the assay on UACC-62 melanoma is 28.9%; in the assay on LOX IMVI melanoma, 41.2%; in the assay with SK-MEL-28 melanoma, 45%; in the assay with EKVX NSCLC, 82.9%; with SN12C renal, 37.2%; in the assay with UO-31 renal it was 74.5%. Moreover, the growth with TK-10 renal was 86.9%; with ACHN renal, 57.4%; in the assay with CAKI-1 renal, 45.2%; in the assay with A498 renal, 7.36% (active).
